These results are taken from PubChem BioAssay (EPA / NIEHS).

Activity calls are given as the source filed them. The calls were made as follows: active = hit-call score of the fitted dose curve at least 0.9, where 1 is the maximum; inactive = score below 0.9.

Chain of Myc proto-oncogene protein (Homo sapiens) (P01106 whole entry, looked up, the tested form may be a part): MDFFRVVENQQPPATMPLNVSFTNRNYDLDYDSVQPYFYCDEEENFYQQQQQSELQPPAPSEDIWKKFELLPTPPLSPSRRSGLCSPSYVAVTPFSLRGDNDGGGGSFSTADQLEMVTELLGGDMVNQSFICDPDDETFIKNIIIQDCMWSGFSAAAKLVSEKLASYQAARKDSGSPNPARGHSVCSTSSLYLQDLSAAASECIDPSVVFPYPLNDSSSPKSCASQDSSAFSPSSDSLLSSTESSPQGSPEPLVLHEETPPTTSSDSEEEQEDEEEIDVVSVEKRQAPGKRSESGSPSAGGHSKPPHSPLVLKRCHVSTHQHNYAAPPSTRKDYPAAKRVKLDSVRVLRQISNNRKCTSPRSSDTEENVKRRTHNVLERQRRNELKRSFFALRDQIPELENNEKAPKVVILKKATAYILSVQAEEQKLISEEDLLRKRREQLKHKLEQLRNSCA
Chain of Nuclear respiratory factor 1 (Homo sapiens) (Q16656 whole entry, looked up): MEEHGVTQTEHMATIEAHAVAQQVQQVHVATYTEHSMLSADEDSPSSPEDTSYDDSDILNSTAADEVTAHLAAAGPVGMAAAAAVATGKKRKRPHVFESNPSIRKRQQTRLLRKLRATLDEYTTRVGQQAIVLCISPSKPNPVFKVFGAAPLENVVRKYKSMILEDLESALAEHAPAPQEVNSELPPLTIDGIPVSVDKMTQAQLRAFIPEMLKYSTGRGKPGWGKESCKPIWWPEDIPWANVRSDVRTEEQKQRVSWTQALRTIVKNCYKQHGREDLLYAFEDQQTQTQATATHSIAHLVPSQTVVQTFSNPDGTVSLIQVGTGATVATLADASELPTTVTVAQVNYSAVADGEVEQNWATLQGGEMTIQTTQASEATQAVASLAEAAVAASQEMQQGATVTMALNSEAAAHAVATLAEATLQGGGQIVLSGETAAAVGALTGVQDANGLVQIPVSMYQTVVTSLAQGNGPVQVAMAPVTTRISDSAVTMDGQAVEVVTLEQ

The target of one assay is Transcriptional activator Myb (Homo sapiens) (UniProt P10242). Briefly: ATG_Myb_CIS: Attagene CIS-FACTORIAL HepG2 Assay for human Myeloblastosis (Myb) Proto-Oncogene Transcription Factor (AID 2282986). The conditions noted are these: HepG2 Attagene CIS-FACTORIAL Myb reporter transcription; actives raise or lower the signal. An outline of the steps: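 Using HepG2 liver cells bearing transiently transfected cis-promoter reporter constructs, the assay measures induction or loss of reporter mRNA after 24 hours of dosing. Detection used fluorescently labeled RT-PCR products separated by capillary electrophoresis.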
Chain of Transcriptional activator Myb (Homo sapiens) (P10242 whole entry, looked up): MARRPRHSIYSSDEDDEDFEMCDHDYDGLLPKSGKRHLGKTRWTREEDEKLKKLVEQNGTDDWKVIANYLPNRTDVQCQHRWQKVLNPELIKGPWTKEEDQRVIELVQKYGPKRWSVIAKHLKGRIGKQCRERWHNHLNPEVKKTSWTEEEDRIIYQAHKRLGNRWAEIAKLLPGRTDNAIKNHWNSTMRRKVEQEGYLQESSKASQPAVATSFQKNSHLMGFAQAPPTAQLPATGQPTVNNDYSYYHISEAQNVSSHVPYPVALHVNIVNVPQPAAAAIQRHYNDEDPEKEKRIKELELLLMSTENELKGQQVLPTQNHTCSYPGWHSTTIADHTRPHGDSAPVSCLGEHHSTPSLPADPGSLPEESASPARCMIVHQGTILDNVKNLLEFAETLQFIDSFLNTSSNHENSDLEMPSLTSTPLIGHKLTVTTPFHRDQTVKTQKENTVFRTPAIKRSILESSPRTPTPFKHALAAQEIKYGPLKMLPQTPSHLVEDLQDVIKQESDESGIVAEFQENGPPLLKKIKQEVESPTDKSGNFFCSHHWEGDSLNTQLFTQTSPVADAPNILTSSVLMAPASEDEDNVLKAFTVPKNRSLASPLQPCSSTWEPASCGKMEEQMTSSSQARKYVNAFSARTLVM
Turning to `O=C1CCCO1`, the outcome was inactive.

As for `N#CC(Br)(Br)C(N)=O`, the outcome was inactive.

On to `CC(C)(C)OOC(C)(C)CCC(C)(C)OOC(C)(C)C`, for which the compound was classed as inactive.

In the case of `CC(O)CCO` (stereo not drawn), the compound was called inactive.

For the compound `Cc1ccc([N+](=O)[O-])cc1`, the outcome was inactive.

In the case of `C1=Cc2cccc3cccc1c23`, the outcome was inactive.

Regarding `CCCCC(CC)COC(=O)c1ccc(C(=O)OCC(CC)CCCC)c(C(=O)OCC(CC)CCCC)c1` (stereo not drawn), the compound was classed as inactive.

For the compound `COC(=O)Nc1nc2ccccc2[nH]1`, the outcome was inactive.

Regarding `Cc1ccc(N)c(N)c1`, the outcome was inactive.

Turning to `Clc1ccc(Cl)c(Cl)c1`, the result was inactive.

On to `CC(C)(C)OOC(=O)c1ccccc1`, for which the AC50 is 153 µM (active).

In the case of `CCN(CC)CCO`, the compound was called inactive.

`C[N+](C)(C)CC1CO1` (stereo not drawn): the outcome was inactive.

For the compound `OCCOCCO`, the call was inactive.

Consider `OCCCBr`, for which the call was inactive.

Turning to `[O-][Cl+]O`, the compound was classed as inactive.

On to `Nc1cc(Cl)cc(C(=O)O)c1Cl`, for which the result was inactive.

For the compound `COc1cc(C=O)cc2c1[C@H](COC(N)=O)[C@]1(OC(C)=O)ON2C[C@H]2[C@@H]1N2C(C)=O`, the AC50 is 2.77 µM (active).

On to `COC(=O)c1ccccc1N`, for which the compound was called inactive.

Regarding `O=Cc1ccco1`, the compound was classed as inactive.

Take `Cc1ccc(N)cc1`: the compound was called inactive.

Take `ClC1=C(Cl)[C@]2(Cl)[C@H]3[C@H]([C@@H]4C=C[C@H]3C4)[C@@]1(Cl)C2(Cl)Cl`: the compound was called inactive.

For `CCN(CC)N=O`, the outcome was inactive.

As for `Cc1ccc(N=C=O)cc1N=C=O`, the call was inactive.

In the case of `c1ccc2c(c1)-c1cccc3cccc-2c13`, the compound was called inactive.

For `CCOc1cccc(C2(N3CCN(c4ccccc4)CC3)CCC(C)CC2)c1` (stereo not drawn), the outcome was inactive.

`CS(=O)(=O)NC(=O)c1cc(Oc2ccc(C(F)(F)F)cc2Cl)ccc1[N+](=O)[O-]`: the compound was called inactive.

`CCC12COCN1COC2`: the compound was called inactive.

The target in the next assay is Nuclear respiratory factor 1 (Homo sapiens) (UniProt Q16656). Briefly: ATG_NRF1_CIS: Attagene CIS-FACTORIAL HepG2 Assay for human Nuclear Respiratory Factor 1 (NRF1) Orphan Gene (AID 2282987). The conditions noted are these: HepG2 NRF1 cis-element reporter, Attagene multiplex; actives raise or lower the signal. An outline of the steps:
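Reporter mRNA induction or loss in HepG2 cells after 24 h dosing; cis-regulated reporter constructs report endogenous transcription-factor activity. Quantified by RT-PCR/capillary electrophoresis fluorescence, DMSO-referenced.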
As to `CC(C)(C)OOC(C)(C)CCC(C)(C)OOC(C)(C)C`, the result was inactive.

With `CC(O)CCO` (stereo not drawn), the outcome was inactive.

Turning to `Cc1ccc([N+](=O)[O-])cc1`, the compound was classed as inactive.

With `C1=Cc2cccc3cccc1c23`, the call was inactive.

As for `CCCCC(CC)COC(=O)c1ccc(C(=O)OCC(CC)CCCC)c(C(=O)OCC(CC)CCCC)c1` (stereo not drawn), the compound was called inactive.

In the case of `Clc1ccc(Cl)c(Cl)c1`, the call was inactive.

On to `CCN(CC)CCO`, for which the result was inactive.

For `C[N+](C)(C)CC1CO1` (stereo not drawn), the compound was classed as inactive.

In the case of `COc1cc(C=O)cc2c1[C@H](COC(N)=O)[C@]1(OC(C)=O)ON2C[C@H]2[C@@H]1N2C(C)=O`, the compound was classed as inactive.

As for `O=Cc1ccco1`, the result was inactive.

For the compound `Cc1ccc(N)cc1`, the call was inactive.

Take `ClC1=C(Cl)[C@]2(Cl)[C@H]3[C@H]([C@@H]4C=C[C@H]3C4)[C@@]1(Cl)C2(Cl)Cl`: the compound was classed as inactive.

With `CCN(CC)N=O`, the result was inactive.

For `CCOc1cccc(C2(N3CCN(c4ccccc4)CC3)CCC(C)CC2)c1` (stereo not drawn), the outcome was inactive.

Consider `CS(=O)(=O)NC(=O)c1cc(Oc2ccc(C(F)(F)F)cc2Cl)ccc1[N+](=O)[O-]`, for which the result was inactive.

Test system in another assay: not listed separately
Description: ATG_NFI_CIS: Attagene CIS-FACTORIAL HepG2 Assay for human Nuclear Factor I (NFI) (AID 2282989). To be noted: HepG2 cis-regulatory reporter, NFI response element transcription; actives raise or lower the signal. An outline of the steps: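 Endogenous TF activity in HepG2 cells transiently transfected with cis-element-driven multiplexed reporter units, read 24 h after dosing. Reporter mRNA quantified by RT-PCR, 6-FAM labelling, HpaI digestion and capillary electrophoresis; bidirectional fit versus DMSO.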
Regarding `O=C1CCCO1`, the call was inactive.

As to `N#CC(Br)(Br)C(N)=O`, the outcome was inactive.

As to `CC(C)(C)OOC(C)(C)CCC(C)(C)OOC(C)(C)C`, the outcome was inactive.

Consider `CC(O)CCO` (stereo not drawn), for which the result was inactive.

For `Cc1ccc([N+](=O)[O-])cc1`, the compound was called inactive.

As for `C1=Cc2cccc3cccc1c23`, the result was inactive.

As for `CCCCC(CC)COC(=O)c1ccc(C(=O)OCC(CC)CCCC)c(C(=O)OCC(CC)CCCC)c1` (stereo not drawn), the compound was called inactive.

As to `COC(=O)Nc1nc2ccccc2[nH]1`, the compound was called inactive.

Consider `Cc1ccc(N)c(N)c1`, for which the result was inactive.

In the case of `Clc1ccc(Cl)c(Cl)c1`, the result was inactive.

Regarding `CC(C)(C)OOC(=O)c1ccccc1`, the call was inactive.

As to `CCN(CC)CCO`, the compound was classed as inactive.

In the case of `C[N+](C)(C)CC1CO1` (stereo not drawn), the compound was classed as inactive.

With `OCCOCCO`, the compound was classed as inactive.

For the compound `OCCCBr`, the result was inactive.

Regarding `[O-][Cl+]O`, the call was inactive.

In the case of `Nc1cc(Cl)cc(C(=O)O)c1Cl`, the call was inactive.

For `COc1cc(C=O)cc2c1[C@H](COC(N)=O)[C@]1(OC(C)=O)ON2C[C@H]2[C@@H]1N2C(C)=O`, the AC50 was 52 µM (active).

As to `COC(=O)c1ccccc1N`, the compound was called inactive.

Take `O=Cc1ccco1`: the call was inactive.

Turning to `Cc1ccc(N)cc1`, the compound was classed as inactive.

As to `ClC1=C(Cl)[C@]2(Cl)[C@H]3[C@H]([C@@H]4C=C[C@H]3C4)[C@@]1(Cl)C2(Cl)Cl`, the compound was classed as inactive.

In the case of `CCN(CC)N=O`, the compound was called inactive.

On to `Cc1ccc(N=C=O)cc1N=C=O`, for which the compound was called inactive.

For `c1ccc2c(c1)-c1cccc3cccc-2c13`, the call was inactive.

As to `CCOc1cccc(C2(N3CCN(c4ccccc4)CC3)CCC(C)CC2)c1` (stereo not drawn), the outcome was inactive.

As for `CS(=O)(=O)NC(=O)c1cc(Oc2ccc(C(F)(F)F)cc2Cl)ccc1[N+](=O)[O-]`, the compound was called inactive.

As to `CCC12COCN1COC2`, the call was inactive.

A further assay has as its target Myc proto-oncogene protein (Homo sapiens) (UniProt P01106). Description: ATG_Myc_CIS: Attagene CIS-FACTORIAL HepG2 Assay for human Myelocytomatosis (Myc) Proto-Oncogene Transcription Factor (AID 2282990). The conditions noted are these: HepG2, Attagene cis-reporter transcription factor activity; actives raise or lower the signal. An outline of the steps:
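After 24 h chemical treatment of HepG2 cells carrying multiplexed cis-regulated reporter constructs, reporter transcripts quantified by RT-PCR and capillary electrophoresis of fluorescent fragments. Gain or loss fitted against DMSO baseline.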
As to `N#CC(Br)(Br)C(N)=O`, the result was inactive.

For the compound `CC(C)(C)OOC(C)(C)CCC(C)(C)OOC(C)(C)C`, the outcome was inactive.

`C1=Cc2cccc3cccc1c23`: the result was inactive.

`CCCCC(CC)COC(=O)c1ccc(C(=O)OCC(CC)CCCC)c(C(=O)OCC(CC)CCCC)c1` (stereo not drawn): the result was inactive.

As to `COC(=O)Nc1nc2ccccc2[nH]1`, the compound was called inactive.

For the compound `CC(C)(C)OOC(=O)c1ccccc1`, the compound was classed as inactive.

With `C[N+](C)(C)CC1CO1` (stereo not drawn), the compound was called inactive.

`OCCOCCO`: the call was inactive.

Turning to `OCCCBr`, the compound was classed as inactive.

Regarding `COc1cc(C=O)cc2c1[C@H](COC(N)=O)[C@]1(OC(C)=O)ON2C[C@H]2[C@@H]1N2C(C)=O`, the AC50 was 7.48 µM (active).

Consider `COC(=O)c1ccccc1N`, for which the compound was classed as inactive.

Turning to `Cc1ccc(N)cc1`, the call was inactive.

With `ClC1=C(Cl)[C@]2(Cl)[C@H]3[C@H]([C@@H]4C=C[C@H]3C4)[C@@]1(Cl)C2(Cl)Cl`, the call was inactive.

For the compound `CCN(CC)N=O`, the call was inactive.

As to `c1ccc2c(c1)-c1cccc3cccc-2c13`, the outcome was inactive.

Consider `CCOc1cccc(C2(N3CCN(c4ccccc4)CC3)CCC(C)CC2)c1` (stereo not drawn), for which the compound was classed as inactive.

Regarding `CS(=O)(=O)NC(=O)c1cc(Oc2ccc(C(F)(F)F)cc2Cl)ccc1[N+](=O)[O-]`, the compound was called inactive.
